Results on 40 compounds are retold here after PubChem BioAssay (Tox21).

“And” between values parts separate entries of the source, which are not always exact repeats. Equal values may be shown once. Inconclusive results are not listed. Some structures have more than one record in an assay (separate samples or runs), and their calls can disagree. The source made the active and inactive calls. Calls come from the whole dose curve.
% is set by controls: 0 for no effect and ±100 for the full control effect; potency is the fitted concentration of half-maximal effect.

The experiment is described as follows: p53 small molecule agonists, cell-based qHTS assay with rat liver microsomes: qHTS cell viability counter screen (AID 1963580). Note: nearly all actives have a fitted effect of over 45% in size. Particulars: p53RE-bla HCT-116 + rat microsomes, ATP viability, 16 h; series mostly up to 66 µM; activity change, negative = cytotoxicity: at the top concentration. From the text: National Center for Advancing Translational Sciences [NCATS]
Division of Preclinical Innovation [DPI]
U.S. Environmental Protection Agency [EPA]
National Institutes of Environmental Health Sciences [NIEHS]
National Toxicology Program [NTP]
U.S. Food and Drug Administration [FDA]
p53, a tumor suppressor protein, is activated following cellular insult, including DNA damage and other cellular stresses. The activation of p53 regulates cell fate by inducing DNA repair, cell cycle arrest, apoptosis, or cellular senescence. The activation of p53, therefore, is a good indicator of DNA damage and other cellular stresses. The CellSensor p53RE-bla HCT-116 cell line contains a stably integrated beta-lactamase reporter gene under control of the p53 response elements. The activation of the reporter gene under culture conditions can be detected by fluorescence intensity. This cell line was used to screen the Tox21 10K compound library in the condition of presence of rat liver microsomes and to identify agonists that activate the p53 signaling pathway after in vitro metabolic activation (Ooka et al., Archive of Toxicology 96:1975-1987, 2022). The cytotoxicity of the Tox21 compound library against the p53 RE-bla HCT-116 cell line was tested in parallel by measuring the intra cellular ATP content in the same wells.
Tox21 Assay Protocol Summary:
The p53RE-bla cells were dispensed at 4,000cells/3ul/well in 1536-well black-clear bottom plates. After the assay plates were incubated at 37 C, 5% CO2 incubator for 5 hours, 23 nL of compounds dissolved in DMSO, positive controls or DMSO only was transferred to the assay plate. Following compound addition, 3 uL of rat liver microsomes (Molecular Toxicology, Boone, NC) at final concentration of 0.5 mg/mL and 1uL of B-Nicotinamide adenine dinucleotide 2'-phosphate (NADPH) at final concentration of 0.5 mg/mL were transferred to the assay plate. The plates were incubated at 37 C for 16 hours. 1 uL of LiveBLAzer detection mixture was added to each well and the plates were incubated at room temperature in the dark for 2 h. Fluorescence intensity at 460 and 530 nm emission and 405 nm excitation were measured by an Envision plate reader. For cell viability readout that measures cytotoxicity, 4 ul/well of CellTiter-Glo reagent was added into the assay plates using a Flying Reagent Dispenser. After 30 min incubation at room temperature, the luminescence intensity in the plates was measured using a ViewLux plate reader.
Take `CC1(C)C(=O)NC(=O)NC1=O`: the “activity change, negative = cytotoxicity” value is -2.14% (inactive).
As for `CCNc1nc(NC(C)(C)C)nc(SC)n1`, the “activity change, negative = cytotoxicity” value was -10.3% (inactive).
For `Nc1c(Cl)c(Cl)nc(C(=O)O)c1Cl`, the Potency result is “inactive”.
The same measure, in the same setting: for `[CH3][Sn]([Cl])([Cl])[Cl]` the value was “inactive”.
Take `COP(=O)(OC)OC`: the “activity change, negative = cytotoxicity” value is -4.88% (inactive).
With `BrCc1ccc(Br)cc1`, the “activity change, negative = cytotoxicity” value was 0.1% (inactive).
For `Clc1ccccc1Cl`, the Potency result was “inactive”.
For the compound `CC(=O)C(C)(C)C`, the “activity change, negative = cytotoxicity” value is 1.8% (inactive).
Turning to `CCOP(=O)(OCC)Oc1ccc([N+](=O)[O-])cc1`, the Potency result is “inactive”.
As for `Brc1c(Br)c(Br)c(Oc2c(Br)c(Br)c(Br)c(Br)c2Br)c(Br)c1Br`, the activity change, negative = cytotoxicity is 4.17% [at 13.5 µM] (inactive).
The same measure, in the same setting: the same measure for `COc1ccc(C(O)(c2cncnc2)C2CC2)cc1` (stereo not given): 0.437% (inactive).
Turning to `CNc1cnn(-c2cccc(C(F)(F)F)c2)c(=O)c1Cl`, the Potency entry was “inactive”.
For the compound `C=C(C)C(=O)OCC1CO1` (stereo not given), the Potency result is “inactive”.
As for `CC(C)c1ccc(CO)cc1`, the “activity change, negative = cytotoxicity” value is -6.75% (inactive).
Take `O=NN1CCCCC1`: the “activity change, negative = cytotoxicity” value was 3.69% (inactive).
Regarding `CCCN(CCC)c1c([N+](=O)[O-])cc(C(C)C)cc1[N+](=O)[O-]`, the Potency result is “inactive”.
Turning to `C=CC(C)=O`, the “activity change, negative = cytotoxicity” value was -0.127% (inactive).
As for `CCCCN(CCCC)SN(C)C(=O)Oc1cccc2c1OC(C)(C)C2`, the Potency entry was “inactive”.
As to `CCCn1cc[n+](C)c1`, the Potency result is “inactive”.
As for `CON(C)C(=O)Nc1ccc(Cl)cc1`, the “activity change, negative = cytotoxicity” value is 8.15% (inactive).
As to `CC(C)N(C(=O)CCl)c1ccccc1`, the “activity change, negative = cytotoxicity” value is -23.3% (inactive).
The same measure, in the same setting: for `O=C(Cl)CCl` the value was -9.87% (inactive); for `C=Cc1cccc(CCl)c1`, -1.57% [at 172 µM] (inactive).
Regarding `CN=C=S`, the Potency entry is “inactive”.
With `c1ccc2c(c1)-c1cccc3cccc-2c13`, the Potency entry is “inactive”.
For `N#CCCCCC#N`, the “activity change, negative = cytotoxicity” value was 4.58% (inactive).
In the case of `NC(=O)O`, the “activity change, negative = cytotoxicity” value was 2.5% (inactive).
In the case of `NN=C(N)N`, the Potency entry was “inactive”.
Take `OC[P+](CO)(CO)CO`: the Potency result is “inactive”.
With `CCCCOCCOC(C)=O`, the Potency result was “inactive”.
For `CN(CCO)CCO`, the “activity change, negative = cytotoxicity” value was -6.3% (inactive).
On the same count and under the same terms, the same measure for `Cl/C=C\C[N+]12CN3CN(CN(C3)C1)C2`: 0% (inactive).
As to `CCCCCBr`, the “activity change, negative = cytotoxicity” value is 0.417% (inactive).
Same read-out and setting: the same measure for `O=C(O)c1ccc(=O)[nH]c1`: 0.359% [at 30.3 µM] (inactive).
For `CC(C)OC(=O)Nc1cccc(Cl)c1`, the Potency entry was “inactive”.
For the compound `CCCCCCCC[N+](C)(CCCCCCCC)CCCCCCCC`, the Potency was 14.4 µM (active) and inactive and 40.8 µM (active).
As for `O=[N+]([O-])c1ccccc1-c1ccccc1`, the “activity change, negative = cytotoxicity” value is -1.36% (inactive).
On to `FC(Cl)(Cl)Cl`, for which the “activity change, negative = cytotoxicity” value is 1.56% (inactive).
As for `CCOC(=O)c1ccccc1S(=O)(=O)NC(=O)Nc1nc(Cl)cc(OC)n1`, the “activity change, negative = cytotoxicity” value was -4.56% (inactive).
Turning to `Cc1cc(O)ccc1Cl`, the Potency entry was “inactive”.
